Reference: PubChem BioAssay (NCATS)
Results filed as inconclusive are left out. Activity calls are given as the source filed them. Calls come from the whole dose curve; as a rule, active = well fitted inhibition curve with a large enough effect; inconclusive = small, poorly fitted or top-dose-only effect; inactive = flat fitted curve, though single readings scatter.

tested on: CRL-7250; test: Cytotoxic Profiling of Annotated Libraries Using Quantitative High-Throughput Screening (AID 1296008); conditions: Five cell lines viability, CellTiter-Glo ATP luminescence, 48-72 h; max response: stronger effect = lower value; note: nearly all actives have a fitted effect of over 60% in size
Summary of the method: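 Cytotoxicity was measured as CellTiter-Glo ATP luminescence, read after 10 min at room temperature. Compound treatment of the cells lasted 48 or 72 hr at 37 degrees Celsius in a qHTS format.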
% is set by controls: 0 for no effect and ±100 for the full control effect.

Structure (SMILES)	max response	outcome
CC1(C)C[C@H]2C3=CCC4[C@@]5(C)CC[C@H](O[C@H]6O[C@H](C(=O)O)[C@@H](O)[C@H](O)[C@H]6O[C@H]6O[C@H](CO)[C@@H](O)[C@H](O)[C@H]6O[C@@H]6O[C@H](CO)[C@@H](O)[C@H](O)[C@H]6O)[C@](C)(CO)C5CC[C@@]4(C)[C@]3(C)CC[C@@]2(C)[C@H](O[C@@H]2OC[C@H](O)[C@H](OC3O[C@H](CO)[C@@H](O)[C@H](O)[C@H]3O)[C@H]2O)[C@@H]1O (stereo not given in full)	3.94% (inactive)	–
COc1cc(C[C@H]2COC(=O)[C@@H]2Cc2ccc(O)c(OC)c2)ccc1O	–	inactive
O=C(OCc1cccc(O)c1O[C@@H]1O[C@H](CO)[C@@H](O)[C@H](O)[C@H]1O)C1(O)C(=O)C2C=CC1C1C=CC(=O)C(O)(C(=O)OCc3cccc(O)c3O[C@@H]3O[C@H](CO)[C@@H](O)[C@H](O)[C@H]3O)C21 (stereo not given in full)	-8.04% (inactive)	–
CC(=O)NC(CCC(=O)O)C(=O)NCCc1ccc(O)cc1 (stereo not given)	–	inactive
CC(=O)O[C@@H]1C[C@]2(C)[C@@]3(CCC4[C@@]5(C)CC[C@H](O[C@@H]6O[C@H](C(=O)O)[C@@H](O)[C@H](O[C@@H]7O[C@H](CO)[C@H](O)[C@H](O)[C@H]7O[C@@H]7O[C@@H](C)[C@H](O)[C@@H](O)[C@H]7O[C@@H]7OC[C@](O)(CO)[C@H]7O)[C@H]6O[C@@H]6O[C@H](CO)[C@H](O)[C@H](O)[C@H]6O)C(C)(C)C5CC[C@]42C)O[C@@H](O)[C@]12C3CC(C)(C)[C@@H](OC(=O)/C=C/c1ccc(O)c(O)c1)[C@@H]2OC(=O)/C=C/c1ccccc1 (stereo not given in full)	3.23% (inactive)	–
